Test results taken from PubChem BioAssay AID1240 (Sanford-Burnham Center for Chemical Genomics, 2008).
The campaign covered roughly 50,000 compounds. About 800 (1.6%) showed an effect of 50% or more. The entries come from a sample that favours strong results as a whole.

Target: Bcl-2-like protein 10 (Homo sapiens) (UniProt Q9HD36)
Test: TR3 peptide-Bcl-B binding displacers, biochemical primary FP assay, phenotype converters (AID 1240);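 also: 0% = Bcl-B with tracer peptide and DMSO and 100% = tracer peptide lacking Bcl-B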
Conditions: GST-Bcl-B / FITC-TR3 peptide fluorescence polarization; stronger effect = higher value; compound at 3.75 mg/L

Chain of Bcl-2-like protein 10 (Homo sapiens) (Q9HD36 whole entry, looked up): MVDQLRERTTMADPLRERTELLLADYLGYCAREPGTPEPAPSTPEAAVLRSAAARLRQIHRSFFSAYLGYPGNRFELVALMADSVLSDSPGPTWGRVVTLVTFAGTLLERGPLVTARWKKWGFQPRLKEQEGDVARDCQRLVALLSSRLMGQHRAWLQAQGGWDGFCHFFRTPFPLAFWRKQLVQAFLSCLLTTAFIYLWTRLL

| Compound | displacement [%] |
| --- | --- |
| COC(=O)c1ccc(/C=N/NC(=O)CCc2c(C)n[nH]c2C)cc1 | 4.2 |
| Cc1ccc(N(CC(=O)N(Cc2ccccc2)Cc2ccccc2)S(C)(=O)=O)cc1 | -7.5 |
| COc1cc(NC(=O)c2ccc(-c3ccc(Br)cc3)o2)ccc1NC(=O)c1ccco1 | 158 |
| COc1ccc(N2C(=O)NC(=O)/C(=C/c3ccc(-c4ccccc4[N+](=O)[O-])o3)C2=O)cc1 | -46.3 |
| C(=C(\c1ccccc1)c1nc2ccccc2[nH]1)/c1ccco1 | 2.2 |
| COc1ccc(C2SCC(=O)N2CCc2ccc(OC)c(OC)c2)c(OC)c1 (configuration not stated) | -6.4 |
| Cc1cc(/C=C2\C(=O)NC(=O)N(c3ccc4c(c3)OCO4)C2=O)c(C)n1-c1ccc(F)cc1 | 8 |
| O=C1OC(c2ccccc2)=C/C1=C/c1ccc2c(c1)OCO2 | -0.2 |
| C=CCNC(=O)Nc1ccc2nccnc2c1 | 8.7 |
| O=C(O)c1cccc(N(CCO)CCO)c1 | 6 |
| CCOc1cc(C(=O)Nc2ccc3c(c2)OCCO3)cc(OCC)c1OCC | -7.7 |
| CC(C)CN1C(=O)c2ccc(C(=O)Nc3c[nH]c(=O)[nH]c3=O)cc2C1=O | 7.8 |
| O=[N+]([O-])c1ccc(COc2ccccc2/C=N/Nc2nc3ccccc3s2)cc1 | -2.1 |
| COC(=O)C1=C(C)N(C)C(=O)/C1=C\c1ccc2c(c1)OCO2 | -0.7 |
| CC1=NN(c2cccc(Cl)c2)C(=O)/C1=C/C=C/c1cccc([N+](=O)[O-])c1 | 13.6 |
| Cc1ccsc1/C=C(\C#N)c1nc(-c2ccc3c(c2)OCO3)cs1 | -27 |
| COc1ccc2c(c1OC)C(=O)OC2Nc1cccc(F)c1 (configuration not stated) | -0.4 |
| Cc1c(NC(=O)c2ccc(-c3cccc([N+](=O)[O-])c3)o2)cccc1-c1nc2ccccc2s1 | 3.7 |
| O=C1NC(=O)N(c2ccc3c(c2)OCO3)C(=O)/C1=C/c1ccc(I)o1 | 17.5 |
| COc1ccc(CCNC(=O)C(=O)Nc2ccc3c(c2)OCCO3)cc1OC | 3.4 |
| Cc1cccc(N2C(=O)c3cccc4c(N5CCCCC5)ccc(c34)C2=O)c1 | 15.5 |
| Cc1cccc(/C=C2/SC(=S)N(Cc3ccccc3)C2=O)c1 | 13.4 |

| Compound | displacement [%] |
| --- | --- |
| C=CCN1C(=O)/C(=C/c2ccccc2OCc2ccccc2Cl)SC1=S | 11.6 |
| COc1cc(/C=C2/SC(=S)N(C)C2=O)ccc1OCCOc1ccc([N+](=O)[O-])cc1 | 74.5 |
| Cn1c(O)c(N=NC(=O)c2ccccc2NC(=O)c2ccccc2)c2ccccc21 | -4 |
| Cc1ccc(C(=O)NCCCN2CCOCC2)c2ccccc12 | -1.8 |
| O=C(COc1ccccc1Cl)Nc1ccc2oc(-c3ccncc3)nc2c1 | 136 |
| N#Cc1ccccc1NC(=O)c1ccc(-c2ccccc2)cc1 | 12.6 |
| COc1ccccc1-n1c(O)c(C=Nc2ccccc2Cl)c(=O)[nH]c1=O | 1.2 |
| CC1(C)NN(c2ccccc2)C(=S)N1CN1CCOCC1 | 55.9 |
| CN1C(=O)NC(=O)/C(=C\c2ccc(Cl)cc2Cl)C1=O | 3.8 |
| O=C1C(=Cc2ccc(OCc3ccc(F)cc3)c(Br)c2)C(=O)c2ccccc21 | 19.1 |
| Cc1nc2cc(-c3ccco3)[nH]n2c(=O)c1C | 17 |
| COc1cccc(Nc2nc(-c3ccc(S(=O)(=O)N4CCOCC4)cc3)cs2)c1 | 10.4 |
| Clc1ccc(CN2CCN(/N=C/c3ccc(Br)s3)CC2)cc1 | 14.6 |
| O=[N+]([O-])c1ccc(C[n+]2cc(-c3ccc(Cl)c(Cl)c3)n3c2CCC3)cc1 | 9.6 |
| N#Cc1c(-c2ccc(F)cc2)c(C#N)c2nc3ccccc3n2c1N | -8 |
| COc1ccc(-n2c(=O)c3c4c(sc3n3c(SCCC(C)C)nnc23)CCCC4)cc1 | 89.8 |
| CCCN=C(C)c1c(C)[nH]n(-c2nc3ccccc3s2)c1=O | 68.8 |
| Cc1ccc(-c2csc(-c3cc4cc([N+](=O)[O-])ccc4oc3=O)n2)cc1 | -7.9 |
| CC1(C)CC(=O)C2=C(C1)c1c(ccc3ccccc13)NC2c1cccs1 (configuration not stated) | 7.2 |
| Cc1nc(SCC(=O)Nc2nnc(-c3ccccc3)s2)n[nH]1 | 11.9 |
| O=C(CCCN1C(=O)/C(=C/c2ccccc2)SC1=S)Nc1ccccc1C(=O)O | 2 |
| CCSc1nnc2c(n1)OC(c1ccc(OCc3ccccc3)cc1)Nc1ccccc1-2 (configuration not stated) | 120 |

| Compound | displacement [%] |
| --- | --- |
| O=c1/c(=C/c2ccc(C(F)(F)F)cc2)sc2nc3ccccc3n12 | 2 |
| O=c1/c(=C\c2ccc(OS(=O)(=O)c3cccc([N+](=O)[O-])c3)cc2)sc2nc3ccccc3n12 | -6.5 |
| O=C(CSc1ccccn1)Nc1ccc(F)cc1 | -11.4 |
| Cc1ccc2[nH]c(O)c(N=NC(=O)c3cc4ccccc4nc3C)c2c1 | 5.5 |
| CC(=O)N1N=C2CC(C)(C)OCC2C1c1ccccc1 (configuration not stated) | 12 |
| CC(Cc1ccccc1)NC(=O)CC(c1ccccc1)c1ccc(O)c(Cl)c1Cl (configuration not stated) | 2.6 |
| COc1cccc(C(=O)N2N=C(c3cccnc3)CC2(O)C(F)(F)F)c1 (configuration not stated) | -2.9 |
| COc1ccc(-c2ccc(/C=C3/C(=O)NC(=O)N(c4ccccc4)C3=O)o2)c([N+](=O)[O-])c1 | 78.3 |
| Cc1ccc(OCCn2cc(C=C3C(=O)NC(=O)NC3=O)c3ccccc32)cc1C | 79.3 |
| COc1cccc(OCCCCS)c1 | 10 |
| O=C(/C=C\Nc1ccc([N+](=O)[O-])cc1Br)c1ccc2c(c1)OCO2 | 3 |
| CCc1cc(C)cc(OCCn2cc(/C=C3/SC(=S)N(C)C3=O)c3ccccc32)c1 | 123 |
| CC(=O)N1c2ccccc2NC2=C(C(=O)CC(c3ccccc3)C2)C1c1ccccc1Cl (configuration not stated) | -12 |
| O=c1oc2ccccc2cc1-c1nc2ccccc2s1 | -1 |
| CCOc1cc(/C=C2/C(=O)ON=C2c2ccc(Cl)cc2)ccc1OC | 118 |
| O=C(/C=C/c1ccccc1)Nc1nnc(-c2ccccc2)s1 | 7.6 |
| COc1cc(NC(=O)CCCOc2ccc(Cl)cc2Cl)c(OC)cc1Cl | 0.2 |
| N#Cc1c(-c2ccc(O)cc2)c(C#N)c2nc3ccccc3n2c1N | 12.5 |
| O=C(O)/C=C/c1cccc(NS(=O)(=O)c2cccs2)c1 | -13 |
| O=C(CCCN1C(=O)/C(=C\c2cccs2)SC1=S)Nc1ccc(F)c(Cl)c1 | 3.9 |
| Cc1cccc(-n2c(C)cc(C=C3C(=O)c4ccccc4C3=O)c2C)c1 | 138 |
| O=C(N/N=C/c1ccc(O)c(O)c1)c1cccc(F)c1 | -6.6 |

| Compound | displacement [%] |
| --- | --- |
| Cc1cc(-n2c(C)cc(C=O)c2C)ccc1I | -15.5 |
| O=C1NC(=Nc2cccnc2)S/C1=C\c1cccc(F)c1 | 146 |
| CCC1=NN2C(=N)/C(=C/c3ccc(-c4ccc([N+](=O)[O-])cc4OC)o3)C(=O)N=C2S1 | 4.4 |
| FC(F)(F)c1ccccc1CN1CCN(C2CCCCC2)CC1 | 1.4 |
| CCOC(=O)C1=C(C)N=c2s/c(=C\c3ccc(C)o3)c(=O)n2C1c1cccc(OC)c1 (configuration not stated) | 73.3 |
| Cc1cccc(NC(=O)/C(C#N)=C\c2ccc(Sc3ccccc3)o2)c1C | 74.9 |
| Cc1ccc2[nH]c(C)c(CN(C)Cc3ccccc3)c(=O)c2c1 | -15.8 |
| O=C(C1=C(O)C(=O)N(c2nncs2)C1c1ccc(Cl)cc1)c1cccs1 (configuration not stated) | 125 |
| Fc1cccc(-c2nnc3ccc(C(F)(F)F)cn23)c1 | -17 |
| CC1=C(C(=O)Nc2ccc(Br)cc2)C(c2ccccc2Br)NC(=S)N1 (configuration not stated) | -7 |
| CCC(=O)/C(C)=C(\NC(=O)c1ccccc1)c1ccccc1 | -4.8 |
| CCCCCCC(=O)Nc1nnc(CC(C)C)s1 | -12.9 |
| Cc1ccccc1C(=O)Nc1cccc(NC(=O)c2ccc(-c3ccc(Br)cc3)o2)c1 | 21.4 |
| COC(=O)c1ccc(-n2c(C)cc(/C=C3\SC(NC(C)=O)=NC3=O)c2C)cc1 | 114 |
| O=C1/C(=C/c2ccc(-c3ccccc3[N+](=O)[O-])o2)SC(=S)N1c1cccc(C(F)(F)F)c1 | -3 |
| CCOC(=O)c1ccc(-c2ccc(/C=C3/C(=O)NC(=O)N(c4ccc(OC)cc4)C3=O)o2)cc1 | 86.2 |
| COc1ccccc1N1C(=O)c2cccc3c(N(C)C)ccc(c23)C1=O | 42.1 |
| COc1ccc(C(=O)Nc2ccc(N(C)C)cc2)cc1 | 6 |
| O=C(Cn1cc(C=C2C(=O)NC(=S)NC2=O)c2ccccc21)Nc1ccccc1 | 130 |
| Cc1cc(C)c2oc(-c3ccc(NC(=O)c4cccc([N+](=O)[O-])c4C)cc3)nc2c1 | -3.8 |
| COc1ccc(/C=C2/SC(NC(C)=O)=NC2=O)c(OC)c1 | 133 |
| CCCCOc1cccc(NC(=O)c2cccc([N+](=O)[O-])c2C)c1 | 5 |

| Compound | displacement [%] |
| --- | --- |
| Cc1csc(Nc2ccccc2)[n+]1CCO | 4.4 |
| COc1nccc(NCc2ccccc2)c1C#N | -12.3 |
| O=C1NC(=O)N(c2ccccc2)C(=O)/C1=C\c1ccc(Cl)cc1 | 1.4 |
| COc1cccc(C(=O)Nc2cc(-c3nc4ccccc4o3)ccc2OC)c1 | -29.6 |
| Cc1cc(Br)ccc1NC(=O)c1ccc(C)c([N+](=O)[O-])c1 | 8.6 |
| COc1ccccc1C(=O)N1CCN(Cc2ccccc2[N+](=O)[O-])CC1 | 1.5 |
| COC(=O)CSc1nnc2n(-c3ccc(OC)cc3)c(=O)c3c4c(sc3n12)CCCC4 | 5.6 |
| Cc1cc([N+](=O)[O-])nn1C(=O)c1nn(C)cc1Br | 0.4 |
| N#Cc1c(-c2ccc(Br)cc2)cc(-c2ccco2)c(C#N)c1N | 76.9 |
| CC(C)(C)CC(C)(C)NC(=O)c1ccc2nccnc2c1 | 14.3 |
| Cc1ccc(/C=C2\CCC/C(=C\c3ccc(C)o3)C2=O)o1 | 15.2 |
| CCN(CC)c1ccc(/C=C(\C#N)c2nn(CCO)c(N)c2C#N)cc1 | 68.2 |
| O=C(COc1ccc([N+](=O)[O-])cc1)Nc1cc(C(F)(F)F)cc(C(F)(F)F)c1 | -2.6 |
| Cc1cccc(NC(=O)/C(C#N)=C/c2cn(CC(=O)Nc3ccccc3)c3ccccc23)c1C | -60.5 |
| COc1ccc(N2C(=O)NC(=O)/C(=C/c3ccc(-c4ccc([N+](=O)[O-])cc4C)o3)C2=O)cc1 | 13.6 |
| Cc1c(Nc2nc3nonc3nc2Nc2cccc(Cl)c2)c(=O)n(-c2ccccc2)n1C | 10 |
| C=CCN1C(=O)/C(=C\c2ccc(-c3cc(Cl)ccc3Cl)o2)SC1=S | 65.4 |
| C=CCN1C(=O)/C(=C\c2cc(Br)ccc2OCCOc2cccc(OC)c2)SC1=S | -43.6 |
| Cc1ccsc1/C=c1\sc2nc3ccccc3n2c1=O | -8.5 |
